Records with an inconclusive call do not appear. The source made the active and inactive calls. Unless noted, calls follow the shape of the dose curve; as a rule, active = well fitted curve in either direction with a large enough effect (not every such curve was filed as active); inconclusive = small, poorly fitted or top-dose-only effect, or another doubt; inactive = flat fitted curve, though single readings scatter.
Columns and labels:
[1] = target: Lysosomal acid glucosylceramidase (Homo sapiens) (UniProt P04062); assay: Glucocerebrosidase-p2 (AID 348; in the data active = potency below about 10 µM; also: potency is read from the fitted curve at half-maximal effect); details: purified GBA, blue fluorogenic substrate, 40 min
Sequence of Lysosomal acid glucosylceramidase (Homo sapiens) (P04062 whole entry, looked up): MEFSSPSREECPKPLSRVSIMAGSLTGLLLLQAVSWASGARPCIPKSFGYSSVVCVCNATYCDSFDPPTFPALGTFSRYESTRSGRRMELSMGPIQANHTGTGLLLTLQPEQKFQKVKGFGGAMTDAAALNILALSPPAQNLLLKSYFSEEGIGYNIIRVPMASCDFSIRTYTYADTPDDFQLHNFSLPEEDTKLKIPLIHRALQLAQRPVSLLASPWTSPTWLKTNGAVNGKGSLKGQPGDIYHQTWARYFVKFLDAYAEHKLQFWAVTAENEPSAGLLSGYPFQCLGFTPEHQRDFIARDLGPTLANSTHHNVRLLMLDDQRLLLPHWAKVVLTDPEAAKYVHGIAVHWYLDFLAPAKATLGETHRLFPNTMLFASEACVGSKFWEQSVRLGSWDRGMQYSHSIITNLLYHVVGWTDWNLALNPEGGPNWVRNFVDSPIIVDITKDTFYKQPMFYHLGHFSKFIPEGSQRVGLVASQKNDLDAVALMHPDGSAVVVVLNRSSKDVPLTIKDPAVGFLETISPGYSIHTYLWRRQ
Summary of the method: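 Normal human glucocerebrosidase (0.2 nM) with blue fluorogenic substrate (80 uM final) in citrate/phosphate pH 5.9 with 10mM sodium taurocholate, 0.01% tween-20; 40 min RT, NaOH/glycine stop; fluorescence Ex 365/Em 440; AC50 from a titration from 0.6 nM upwards.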

[2] = AP1 Signaling Pathway (AID 357); details: ME-180 AP-1-bla reporter, EGF-induced, beta-lactamase ratio, 5 h; at 7.69 µM (top of the series) unless noted;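 also: ME-180 reporter cells stimulated with EGF at its EC50 level; % is scaled to controls: 0 for no effect and ±100 for the full control effect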
Summary of the method: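 First, ME-180 AP-1-bla cells were cultured overnight at 37 °C in low-serum Opti-MEM. Next, titrated compounds with EC50 EGF were incubated 5 hours. Finally, CCF4 was added for 2.5 hours and the 460/530 nm ratio recorded.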

[3] = target: Cytochrome P450 1A2 (Homo sapiens) (UniProt P05177); assay: p450-cyp1a2 (AID 410; calls by dose curve; also: potency is read from the fitted curve at half-maximal effect;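 as to activity change, negative = inhibition: -100% = full effect of reference inhibitor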); details: recombinant CYP1A2, luciferin-ME demethylation, luminescence; series mostly up to 57 µM
Sequence of Cytochrome P450 1A2 (Homo sapiens) (P05177 whole entry, looked up): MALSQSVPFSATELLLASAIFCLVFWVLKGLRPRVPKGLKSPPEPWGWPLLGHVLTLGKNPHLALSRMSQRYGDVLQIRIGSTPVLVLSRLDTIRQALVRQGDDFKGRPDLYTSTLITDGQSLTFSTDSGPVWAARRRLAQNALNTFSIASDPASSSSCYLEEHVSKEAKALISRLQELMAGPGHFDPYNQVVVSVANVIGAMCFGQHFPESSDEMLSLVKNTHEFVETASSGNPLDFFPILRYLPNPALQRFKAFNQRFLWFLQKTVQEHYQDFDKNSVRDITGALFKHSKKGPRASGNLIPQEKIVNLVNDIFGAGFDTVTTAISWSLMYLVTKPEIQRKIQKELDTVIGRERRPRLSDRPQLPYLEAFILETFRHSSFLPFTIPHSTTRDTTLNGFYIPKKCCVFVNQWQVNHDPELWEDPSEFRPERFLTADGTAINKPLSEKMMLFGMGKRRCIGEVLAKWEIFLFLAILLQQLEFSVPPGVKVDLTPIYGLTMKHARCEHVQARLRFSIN
Summary of the method: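 Read-out is luminescence from luciferin produced by CYP1A2 demethylation of Luciferin-ME (100uM, at Km). Detection reagent stopped the 60 min NADPH-dependent reaction; signals were normalized to 57 uM furafylline.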

[4] = NFAT Signaling Pathway (AID 444); details: Jurkat NFAT-bla M1, carbachol, beta-lactamase ratio, 5 h; at 7.69 µM (top of the series) unless noted;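 also: carbachol stimulus at about its EC50 of 1 µM final; % is scaled to controls: 0 for no effect and ±100 for the full control effect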
Summary of the method: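 Read-out: CCF4 FRET ratio (460 nm/530 nm) after 1 h RT dye loading, used for %activity and AC50 from titration series. Cells: Jurkat NFAT-β-lactamase/M1 line, treated with compound plus 1 uM carbachol for 5 h, 37 °C.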

[5] = Stat Signaling Pathway (AID 446); details: ME-180 (cervical carcinoma) SIE beta-lactamase reporter, IL-6 stimulated, 5 h; at 7.69 µM (top of the series) unless noted;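 also: ME-180 cervical cancer cells given 40 pM IL-6 alongside compound; SIE-controlled beta-lactamase reporter measured as 460/530 nm FRET emission ratio; % is scaled to controls: 0 for no effect and ±100 for the full control effect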
Summary of the method: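 Overnight-plated ME-180 cells bearing a STAT Inducible Element beta-lactamase reporter; 5 h co-exposure to compound and 40 pM IL-6; values normalized to 300 pM IL-6 and 125 nM JAK inhibitor controls.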

[6] = target: Glucocorticoid receptor (Homo sapiens) (UniProt P04150); assay: GR-EFC Redistribution (AID 451; calls by dose curve; also: potency is read from the fitted curve at half-maximal effect); details: CHO-K1 GR-EFC translocation, beta-gal luminescence, 2 h
Sequence of Glucocorticoid receptor (Homo sapiens) (P04150 whole entry, looked up, the tested form may be a part): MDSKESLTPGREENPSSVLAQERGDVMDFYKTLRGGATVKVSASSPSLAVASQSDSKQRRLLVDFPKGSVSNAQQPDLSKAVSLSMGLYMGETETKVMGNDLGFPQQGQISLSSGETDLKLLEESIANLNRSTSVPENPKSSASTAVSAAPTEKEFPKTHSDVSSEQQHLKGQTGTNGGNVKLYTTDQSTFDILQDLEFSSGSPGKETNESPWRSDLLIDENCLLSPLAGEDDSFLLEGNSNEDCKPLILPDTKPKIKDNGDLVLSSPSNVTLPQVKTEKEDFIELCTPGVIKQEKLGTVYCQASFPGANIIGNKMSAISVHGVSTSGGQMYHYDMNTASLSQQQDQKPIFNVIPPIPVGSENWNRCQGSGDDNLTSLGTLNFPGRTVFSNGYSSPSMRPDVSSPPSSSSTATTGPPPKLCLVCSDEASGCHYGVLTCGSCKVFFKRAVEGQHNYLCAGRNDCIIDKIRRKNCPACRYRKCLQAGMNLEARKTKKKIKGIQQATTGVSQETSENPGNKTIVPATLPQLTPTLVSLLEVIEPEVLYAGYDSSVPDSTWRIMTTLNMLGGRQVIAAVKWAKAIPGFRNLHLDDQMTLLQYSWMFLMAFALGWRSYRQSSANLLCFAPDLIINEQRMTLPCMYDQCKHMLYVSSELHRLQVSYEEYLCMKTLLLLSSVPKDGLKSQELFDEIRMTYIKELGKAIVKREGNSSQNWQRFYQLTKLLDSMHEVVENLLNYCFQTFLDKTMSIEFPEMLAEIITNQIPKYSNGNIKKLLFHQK
Summary of the method: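 Translocation of GR-ED fusion to nuclear EA restores b-gal, read by luminescence after 1 h room-temperature detection. Engineered CHO-K1 biosensor cells, 1,000/well, exposed 2 h at 37 C to titrations up to 46 uM final.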

[7] = target: 3',5'-cyclic-AMP phosphodiesterase 4B (Homo sapiens) (UniProt Q07343); assay: qHTS Assay for Inhibitors of PDE-IV (AID 607; active = well fitted activation curve with a large enough effect in the main read-out, with a control signal flat, not every such curve was filed as active; also: % of control where 0% means no effect); details: HEK293 ACTOne CNG channel cells, membrane potential fluorescence; series mostly up to 22.9 µM
Sequence of 3',5'-cyclic-AMP phosphodiesterase 4B (Homo sapiens) (Q07343 whole entry, looked up): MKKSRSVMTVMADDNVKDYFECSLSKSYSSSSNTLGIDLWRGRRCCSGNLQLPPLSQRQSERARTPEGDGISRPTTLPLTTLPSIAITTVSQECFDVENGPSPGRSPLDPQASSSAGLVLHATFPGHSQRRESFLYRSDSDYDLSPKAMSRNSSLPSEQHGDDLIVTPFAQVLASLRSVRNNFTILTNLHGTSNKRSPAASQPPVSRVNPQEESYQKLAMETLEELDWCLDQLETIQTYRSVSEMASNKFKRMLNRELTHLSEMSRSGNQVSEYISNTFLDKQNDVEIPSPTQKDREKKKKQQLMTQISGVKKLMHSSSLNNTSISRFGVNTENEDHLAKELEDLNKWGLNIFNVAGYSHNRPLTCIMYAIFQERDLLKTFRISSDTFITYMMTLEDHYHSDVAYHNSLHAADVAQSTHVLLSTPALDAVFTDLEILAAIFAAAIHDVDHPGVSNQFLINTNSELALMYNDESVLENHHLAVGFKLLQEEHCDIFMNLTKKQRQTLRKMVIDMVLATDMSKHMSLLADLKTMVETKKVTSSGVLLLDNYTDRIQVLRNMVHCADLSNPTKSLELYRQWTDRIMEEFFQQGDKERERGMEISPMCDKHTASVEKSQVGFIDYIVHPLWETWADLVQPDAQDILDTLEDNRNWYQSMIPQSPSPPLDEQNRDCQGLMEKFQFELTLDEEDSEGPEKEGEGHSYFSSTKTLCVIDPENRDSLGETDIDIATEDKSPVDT
Summary of the method: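 Live HEK293 cells with a modified cyclic nucleotide-gated (CNG) channel report intracellular cAMP via membrane-potential dye fluorescence (ex 535/em 590 nm). Endogenous PDE-IV was targeted. Compounds were tested at up to 22.9 uM final; RO 20-1724 100 uM served as control.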

[8] = qHTS Assay for Lipid Storage Modulators (AID 1519; calls by dose curve); details: Drosophila S3 cells, BODIPY lipid droplet/cell ratio, laser cytometry, cells loaded with oleic acid; for activity change, negative = inhibition: at 57.5 µM (top of the series)
Summary of the method: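 Cells seeded at 5,000 per well were treated with compounds over a concentration series and loaded with oleic acid (400 uM, as added). Lipid droplet fluorescence (488 nm excitation, 500-530 nm channel) was read by laser-scanning cytometry and normalized to 20 uM Triacsin C.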

[9] = Primary qHTS for small molecule stabilizers of the endoplasmic reticulum resident proteome: Secreted ER Calcium Modulated Protein (SERCaMP) assay (AID 1508630; active = well fitted curve in the direction sought with a large enough effect; an effect the other way counts as inactive or inconclusive; also: % is scaled to controls: 0 for no effect and ±100 for the full control effect); details: SH-SY5Y GLuc-SERCaMP (Gaussia luciferase released on ER calcium loss) secretion, thapsigargin, luminescence; series mostly up to 38.4 µM
Summary of the method: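 The SH-SY5Y reporter protocol was run at 3 concentrations up to 38.3 uM (primary) or 11 concentrations (follow-up): 16 h compound, 100 nM thapsigargin for 4 h, then extracellular luciferase luminescence.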

[10] = target: Mitogen-activated protein kinase 10 (Mus musculus) (UniProt Q61831); assay: JNK3 AlphaScreen Assay (AID 530); details: JNK3 lysate, c-Jun phosphorylation; series mostly up to 57.1 µM
Summary of the method: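 Kinase buffer: 20 mM Tris-HCl pH 7.6, 10 mM MgCl2, 1 mM DTT, 0.1 mM Na3VO4, 0.01% Tween-20; ATP 10 uM. Substrate biotin-GST-cJun(1-79), enzyme from activated HepG2 lysates. Detection by Ser73 phospho-antibody AlphaScreen.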

[11] = target: Cytochrome P450 3A4 (Homo sapiens) (UniProt P08684); assay: qHTS Assay for Inhibitors and Substrates of Cytochrome P450 3A4 (AID 884; active = well fitted curve in the direction sought with a large enough effect; an effect the other way counts as inactive or inconclusive; also: nearly all actives have a fitted effect of over 50% in size; also: potency is read from the fitted curve at half-maximal effect); details: recombinant CYP3A4, Luciferin-PPXE luminescence; series mostly up to 57.1 µM
Sequence of Cytochrome P450 3A4 (Homo sapiens) (P08684 whole entry, looked up): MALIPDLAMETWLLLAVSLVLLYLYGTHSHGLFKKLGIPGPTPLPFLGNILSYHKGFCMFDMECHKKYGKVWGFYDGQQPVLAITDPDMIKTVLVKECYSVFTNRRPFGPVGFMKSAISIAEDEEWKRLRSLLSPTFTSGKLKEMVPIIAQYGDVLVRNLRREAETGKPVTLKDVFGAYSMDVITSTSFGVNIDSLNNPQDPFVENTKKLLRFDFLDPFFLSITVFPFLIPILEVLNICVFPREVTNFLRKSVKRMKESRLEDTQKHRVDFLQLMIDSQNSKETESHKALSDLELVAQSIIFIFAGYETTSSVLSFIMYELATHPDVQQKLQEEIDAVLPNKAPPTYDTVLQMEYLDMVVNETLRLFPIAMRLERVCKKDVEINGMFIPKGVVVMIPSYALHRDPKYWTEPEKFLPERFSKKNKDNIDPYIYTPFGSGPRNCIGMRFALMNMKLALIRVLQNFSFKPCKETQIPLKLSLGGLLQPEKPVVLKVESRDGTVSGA
Summary of the method: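 Luminescent readout of luciferin produced by CYP3A4 (20 nM) dealkylation of Luciferin-PPXE, 25 uM (its KM). NADPH-driven reaction ran 60 min at RT after 10 min compound preincubation; data scaled to 57 uM ketoconazole as 100% inhibition.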

[12] = target: Cytochrome P450 3A4 (Homo sapiens) (UniProt P08684); assay: qHTS Assay for Activators of Cytochrome P450 3A4 (AID 885; active = well fitted curve in the direction sought with a large enough effect; an effect the other way counts as inactive or inconclusive; also: nearly all actives have a fitted effect of over 65% in size); details: recombinant CYP3A4, Luciferin-PPXE luminescence, 60 min; series mostly up to 57.1 µM
Summary of the method: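 Using 20nM recombinant human CYP3A4 in potassium phosphate (200mM), substrate Luciferin-PPXE at 25uM, luminescent luciferin detection followed a 60-min RT NADPH reaction; data scaled to 57 uM ketoconazole.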

[13] = target: Cytochrome P450 2D6 (Homo sapiens) (UniProt P10635); assay: qHTS Assay for Inhibitors and Substrates of Cytochrome P450 2D6 (AID 891; active = well fitted curve in the direction sought with a large enough effect; an effect the other way counts as inactive or inconclusive; also: potency is read from the fitted curve at half-maximal effect; nearly all actives have a fitted effect of over 60% in size); details: recombinant CYP2D6, luciferin-ME EGE luminescence; series mostly up to 57.1 µM
Sequence of Cytochrome P450 2D6 (Homo sapiens) (P10635 whole entry, looked up): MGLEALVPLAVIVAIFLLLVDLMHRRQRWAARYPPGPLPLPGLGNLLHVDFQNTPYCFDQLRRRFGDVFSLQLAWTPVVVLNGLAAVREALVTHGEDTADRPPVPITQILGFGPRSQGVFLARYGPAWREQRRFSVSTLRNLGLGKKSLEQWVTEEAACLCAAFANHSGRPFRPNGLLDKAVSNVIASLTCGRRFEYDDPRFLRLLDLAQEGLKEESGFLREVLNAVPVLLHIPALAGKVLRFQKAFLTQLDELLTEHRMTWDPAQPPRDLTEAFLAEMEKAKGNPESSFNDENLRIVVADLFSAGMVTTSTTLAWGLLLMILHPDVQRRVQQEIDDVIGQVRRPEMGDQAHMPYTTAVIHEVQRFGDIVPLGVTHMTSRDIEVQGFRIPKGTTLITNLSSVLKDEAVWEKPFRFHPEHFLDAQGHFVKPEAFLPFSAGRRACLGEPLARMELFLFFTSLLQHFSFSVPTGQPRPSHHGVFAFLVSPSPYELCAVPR
Summary of the method: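 Luminescent read-out of luciferin formed by 5 nM human CYP2D6 demethylating 30 uM Luciferin-ME EGE (Km level) over 60 min at room temperature after NADPH regeneration addition. Data normalized to full inhibition by 1.43 uM quinidine.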

[14] = target: Cytochrome P450 2C19 (Homo sapiens) (UniProt P33261); assay: qHTS Assay for Inhibitors and Substrates of Cytochrome P450 2C19 (AID 899; active = well fitted curve in the direction sought with a large enough effect; an effect the other way counts as inactive or inconclusive; also: potency is read from the fitted curve at half-maximal effect; nearly all actives have a fitted effect of over 60% in size); details: recombinant CYP2C19, luciferin-H EGE luminescence; series mostly up to 57.1 µM
Sequence of Cytochrome P450 2C19 (Homo sapiens) (P33261 whole entry, looked up): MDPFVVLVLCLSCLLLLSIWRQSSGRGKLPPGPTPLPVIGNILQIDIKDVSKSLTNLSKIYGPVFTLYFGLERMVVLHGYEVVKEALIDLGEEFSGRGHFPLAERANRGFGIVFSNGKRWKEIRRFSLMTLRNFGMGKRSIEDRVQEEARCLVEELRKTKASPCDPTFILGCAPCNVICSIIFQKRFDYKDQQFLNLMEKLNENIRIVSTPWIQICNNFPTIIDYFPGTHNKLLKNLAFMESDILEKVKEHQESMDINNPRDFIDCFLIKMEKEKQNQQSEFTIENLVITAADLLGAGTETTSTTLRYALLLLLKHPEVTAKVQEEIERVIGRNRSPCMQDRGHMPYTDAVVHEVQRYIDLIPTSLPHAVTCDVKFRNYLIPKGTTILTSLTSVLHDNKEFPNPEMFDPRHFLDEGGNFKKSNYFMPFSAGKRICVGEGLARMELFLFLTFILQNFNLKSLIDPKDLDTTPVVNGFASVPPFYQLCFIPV
Summary of the method: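 5nM enzyme + 10uM Luciferin-H EGE (=KM), 50mM KPO4; cpd pin-transferred, 10 min 37C; NADPH regen, 60 min 37C; stopped w/ luciferin detection reagent, 20 min; luminescence. Normalized to 57uM ketoconazole (AC100).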

[15] = measured here: cell count channel max response
[16] = measured here: lipid channel max response

SMILES | Potency [1] | activity change, negative = inhibition [2] | Potency [3] | activity change, negative = inhibition [4] | activity, negative = inhibition [5] | Potency [6] | Potency [7] | activity change, negative = inhibition [8] | max response [8, 15] | max response [8, 16] | Potency [9] | outcome [10] | Potency [11] | Potency [12] | Potency [13] | Potency [14]
CC(C)NC(=O)N1CCC2(CC1)CCN(C(=O)c1csnn1)CC2 | > 11.4 µM (inactive) | -2.2% (inactive) | inactive | 6.85% (inactive) | -6.49% (inactive) | > 46 µM (inactive) | inactive | 1.46% (inactive) | -0.0052% | 5.7% | inactive | – | – | – | – | –
COCC(=O)N1CCC2(CC1)CN(Cc1ccc(C#N)cc1)C2 | > 11.4 µM (inactive) | 3.59% (inactive) | inactive | -16.7% (inactive) | – | > 46 µM (inactive) | inactive | -4.37% (inactive) | 8.42% | 5.18% | inactive | inactive | – | – | – | –
COc1ccc(C(=O)N2CCC3(CC2)CN(C(=O)NC(C)C)C3)cc1 | > 11.4 µM (inactive) | -5.05% (inactive) | inactive | 12.7% (inactive) | 0.0305% (inactive) | – | inactive | -0.224% (inactive) | -1.09% | 0.517% | inactive | inactive | – | – | – | –
COc1ccc(NC(=O)N2CC3(CCN(C(=O)c4cccn4C)CC3)C2)cc1 | > 11.4 µM (inactive) | -10.5% (inactive) | inactive | 14.9% (inactive) | -11.3% (inactive) | > 46 µM (inactive) | inactive | 6.73% (inactive) | 8.75% | 21.6% | inactive | – | – | – | – | –
CS(=O)(=O)N1CCC2(CC1)CN(c1ccncc1)C2 | > 11.4 µM (inactive) | -2.13% (inactive) | inactive | -17.7% (inactive) | -0.0709% (inactive) | – | inactive | 4.12% (inactive) | -19.4% | -21.8% | inactive | inactive | – | – | – | –
N#Cc1cccc(NC(=O)N2CCC3(CC2)CCN(C(=O)c2ccco2)CC3)c1 | > 11.4 µM (inactive) | -7.83% (inactive) | inactive | -8.92% (inactive) | 4.51% (inactive) | > 46 µM (inactive) | inactive | 6.33% (inactive) | 10.3% | 18.9% | inactive | – | inactive | – | – | –
CS(=O)(=O)N1CCC[C@@]2(CCN(c3ccccn3)C2)C1 | > 11.4 µM (inactive) | -9.92% (inactive) | inactive | -19.3% (inactive) | -8.41% (inactive) | > 46 µM (inactive) | inactive | 2.29% (inactive) | -1.27% | 2.21% | inactive | – | – | inactive | – | –
O=C(c1cnccn1)N1CCC[C@@]2(CCN(Cc3cc(C(F)(F)F)cc(C(F)(F)F)c3)C2)C1 | > 11.4 µM (inactive) | -16.9% (inactive) | inactive | 16.8% (inactive) | 2.8% (inactive) | – | inactive | 4.01% (inactive) | 14.7% | 20.7% | inactive | inactive | 7.94 µM (active) | inactive | 3.16 µM (active) | –
c1ccc(-c2ccc(N3CC4(CCNCC4)C3)cc2)cc1 | > 11.4 µM (inactive) | 5.34% (inactive) | 15.8 µM (active) | 4.74% (inactive) | 4.95% (inactive) | > 46 µM (inactive) | inactive | -2.41% (inactive) | -25% | -25.6% | inactive | – | – | inactive | – | –
O=S(=O)(c1ccccc1)N1CCC[C@@]2(CCN(c3ccccc3)C2)C1 | > 11.4 µM (inactive) | -10.1% (inactive) | 3.98 µM (active) | -13.8% (inactive) | -4.22% (inactive) | > 46 µM (inactive) | – | -16% (inactive) | 5.79% | -9.53% | inactive | – | 5.01 µM (active) | inactive | – | 0.316 µM (active)
Cn1cccc1C(=O)N1CCC[C@@]2(CCN(c3ccccc3)C2)C1 | > 11.4 µM (inactive) | -3.25% (inactive) | 12.6 µM (active) | -15.1% (inactive) | -10.8% (inactive) | > 46 µM (inactive) | inactive | -1.47% (inactive) | 15.8% | 17.2% | inactive | – | – | inactive | – | 5.01 µM (active)
Cn1cccc1C(=O)N1CCC2(CCCN(c3ccccc3)C2)CC1 | > 11.4 µM (inactive) | -3.96% (inactive) | 10 µM (active) | 5.63% (inactive) | -6.3% (inactive) | > 46 µM (inactive) | inactive | 1.89% (inactive) | 1.38% | 7.11% | inactive | – | – | inactive | – | –
O=C(c1cccc(F)c1)N1CCC[C@@]2(CCN(c3ccncc3)C2)C1 | > 11.4 µM (inactive) | -0.222% (inactive) | inactive | -14.9% (inactive) | -5.12% (inactive) | – | inactive | 6.94% (inactive) | 20% | 29.4% | inactive | inactive | 0.316 µM (active) | inactive | – | –
O=C(c1cnccn1)N1CCC2(CC1)CN(c1ccncc1)C2 | > 11.4 µM (inactive) | 4.42% (inactive) | inactive | -19.4% (inactive) | 2.09% (inactive) | > 46 µM (inactive) | inactive | -0.9% (inactive) | -18.2% | -17.9% | inactive | – | – | – | – | –

Reference: PubChem BioAssay (NCATS)
